# From PubChem BioAssay (NCI)
# Compounds without any hit were thinned out: in the full panel of roughly 83,000, 20% have a hit.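 Treatment: one concentration, 48 hours, 96-well format. Scoring: percent growth, with anything below 10 considered active.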 Values without a mark were called inactive. Calls of active or inactive are those of the source.
# Legend:
# Assay in all cases: NCI-60 one-dose screen, 48 h (100 = growth as untreated, 0 = no growth, -100 = all killed)
# Settings in all cases: 10 µM unless noted
# MOLT-4 leukemia = tested on: MOLT-4 leukemia
# SR leukemia = tested on: SR leukemia
# OVCAR-8 ovarian = tested on: OVCAR-8 ovarian
# OVCAR-5 ovarian = tested on: OVCAR-5 ovarian
# OVCAR-4 ovarian = tested on: OVCAR-4 ovarian
# SK-OV-3 ovarian = tested on: SK-OV-3 ovarian
# OVCAR-3 ovarian = tested on: OVCAR-3 ovarian
# HS 578T breast = tested on: HS 578T breast
# NCI/ADR-RES ovarian = tested on: NCI/ADR-RES ovarian
# T-47D breast = tested on: T-47D breast
# MDA-MB-435 melanoma = tested on: MDA-MB-435 melanoma
# SW-620 colon = tested on: SW-620 colon
# MCF7 breast = tested on: MCF7 breast
# HCT-116 colon = tested on: HCT-116 colon
# HCC-2998 colon = tested on: HCC-2998 colon
# KM12 colon = tested on: KM12 colon
# RPMI-8226 leukemia = tested on: RPMI-8226 leukemia
# IGROV1 ovarian = tested on: IGROV1 ovarian
# BT-549 breast = tested on: BT-549 breast
Structure (SMILES),growth (MOLT-4 leukemia),growth (SR leukemia) [%],growth (OVCAR-8 ovarian),growth (OVCAR-5 ovarian),growth (OVCAR-4 ovarian),growth (SK-OV-3 ovarian),growth (OVCAR-3 ovarian),growth (HS 578T breast),growth (NCI/ADR-RES ovarian),growth (T-47D breast),growth (MDA-MB-435 melanoma),growth (SW-620 colon),growth (MCF7 breast),growth (HCT-116 colon),growth (HCC-2998 colon),growth (KM12 colon),growth (RPMI-8226 leukemia),growth (IGROV1 ovarian),growth (BT-549 breast)
CCOC(=O)c1c(C)n(Cc2ccccc2)c2cc(CN(C)C)c(O)cc12,52.7%,17.8,80.7%,69.3%,68.1%,70.4%,79.4%,61.1%,63.5%,61.1%,80.3%,63%,55.3%,51.7%,55.4%,76.5%,–,–,–
O=C1NC(=O)C(=Cc2cn(CCCCCCn3c4ccccc4c(=O)c4ccccc43)c3ccccc23)C(=O)N1,63.2%,–,91.8%,22.6%,85.8%,77.5%,99.2%,103%,83.9%,60.6%,102%,93.8%,71.6%,70.2%,96.8%,95.8%,76.2%,79.2%,94.3%
COC(=O)[C@@H](C)C[C@H](Cc1ccccc1)NC(=O)c1csc([C@@H](C[C@H](C(C)C)N(C)C(=O)C2(NC(=O)[C@H]3CCCCN3C)CC2)OC(C)=O)n1,9.45% (active),–,23.3%,20.3%,44.5%,19.1%,-16.4% (active),12%,61.8%,51.5%,-28.8% (active),22.2%,18.9%,0.459% (active),-2.95% (active),5.25% (active),12.8%,27.1%,12.8%
O=C1Nc2ccccc2C2c3cccn3-c3ccccc3CN12 (centres undefined),29.3%,–,63.3%,82.3%,71.7%,46.7%,41.7%,64.2%,20.9%,27.7%,-15% (active),24.5%,38.8%,41.7%,71.1%,30.3%,55.2%,62.9%,50.7%
C[C@@]1(CCCCCCCCCc2ccc(O)cc2)C[C@]2(C)OC(=O)C[C@@H]2OO1,78%,–,94.5%,94.7%,85.5%,122%,126%,92.9%,53.4%,83.9%,109%,103%,117%,77.5%,105%,127%,83%,-51.3% (active),102%
C[C@]12CCc3nc(Nc4ccccc4F)sc3C1=CC[C@@H]1[C@@H]2CC[C@]2(C)C(=O)CC[C@@H]12,14.2%,–,70.8%,76.5%,73.9%,72.6%,29.2%,67.8%,73.9%,37.5%,52.5%,-12.6% (active),12.5%,-22.4% (active),80.1%,42.5%,15%,61.8%,66.2%
CC12CC=CCC1CCC1C2CCC2(C)C(c3ccc(=O)oc3)CCC12O (centres undefined),-15.7% (active),–,-41.8% (active),-80.6% (active),-48.1% (active),-8.44% (active),-76.8% (active),-18.5% (active),-41.1% (active),-4.1% (active),-89.1% (active),-58.9% (active),-21.6% (active),-67.1% (active),-10.9% (active),-49.5% (active),-9.88% (active),-12.3% (active),-65.4% (active)
COc1cccc2c1c(C(=O)c1ccco1)cn2Cc1ccc(F)cc1,307%,–,108%,122%,114%,122%,108%,122%,104%,97.2%,148%,109%,99.6%,111%,102%,116%,182%,8.63% (active),116%
COc1cccc2c1c(C(=O)C(=O)Nc1cc(C)no1)cn2Cc1ccc(F)cc1,32.5%,–,81.7%,76.1%,90.9%,102%,3.35% (active),53.3%,-0.189% (active),68%,-34.4% (active),15.5%,26.9%,34.4%,58.4%,16.4%,20.7%,37%,25.5%
COC(=O)[C@@H](C)C[C@H](Cc1ccccc1)NC(=O)c1csc([C@@H](C[C@H](C(C)C)N(C)C(=O)[C@@H](NC(=O)[C@H]2CCCCN2C)C2CC2)OC(C)=O)n1,15.3%,–,22.2%,73%,57.4%,21.9%,-4.55% (active),35.7%,8.28% (active),73%,-12.1% (active),48.4%,16.3%,7.53% (active),15.9%,5.07% (active),34.9%,30.8%,-30.6% (active)
N#C[S-].[Au+].c1ccc(CN2[CH-]N(Cc3ccccc3)C(c3ccccc3)=C2c2ccccc2)cc1,3.58% (active),–,12.1%,36.8%,19.4%,-0.746% (active),-6.54% (active),36.3%,59.8%,7.11% (active),13.3%,17.9%,4.87% (active),8.06% (active),30.9%,14.2%,-16.4% (active),30.3%,23.4%
[Au+].[N-]=C=O.c1ccc(CN2[CH-]N(Cc3ccccc3)C(c3ccccc3)=C2c2ccccc2)cc1,76.1%,–,98.9%,145%,79.7%,96.8%,82.6%,84.4%,109%,52.4%,101%,89.6%,46.1%,67.6%,79.9%,90.4%,63.9%,81.1%,89.8%
CCC(CC)CC1(C)CC2(C)CCOC2OO1 (centres undefined),113%,–,102%,113%,95.4%,111%,115%,92.6%,104%,97.8%,109%,104%,104%,108%,93.4%,111%,103%,114%,112%
C[Se]C(=O)c1ccccc1OC(C)=O,54.8%,–,35.1%,54.3%,85.3%,118%,55.3%,35.3%,35%,89.1%,46.4%,79.6%,53.3%,19.6%,95.5%,88.9%,88.6%,46.1%,27.9%
Nc1nnnc2nc[nH]c12,8.9% (active),–,11.5%,-3.28% (active),27.4%,-1.85% (active),27.6%,8.71% (active),0.552% (active),-26.6% (active),-11.8% (active),11%,15.3%,-11.8% (active),17.1%,25.6%,-11.4% (active),8.3% (active),43.8%
C[C@@]12CC[C@@H](O)C[C@@H]1CC[C@H]1[C@H]2CC[C@@]2(C)[C@H](c3ccc(=O)oc3)CC[C@@]12O,-26.7% (active),–,-63.3% (active),-86.2% (active),-76.3% (active),-11.9% (active),-84.8% (active),-14% (active),-39.6% (active),-18.1% (active),-81.9% (active),-68.3% (active),-27% (active),-76% (active),-50.7% (active),-87.6% (active),-14.8% (active),-28.7% (active),-84.2% (active)
COC1=CC(=O)O[C@@H](/C=C/c2ccc3c(c2)OCO3)C1,91%,–,99.3%,95.7%,112%,110%,153%,95.1%,95.7%,93.2%,100%,104%,99.7%,105%,111%,103%,49.9%,99.2%,95%
